# Results from PubChem BioAssay.
# The source made the active and inactive calls. Rule as the data show it, unless noted: active = inhibition above about 80%; inactive = the rest.
# What was measured:
# [1] = LFS_MB_P medulloblastoma growth inhibition, cell-based, chromothripsis tumors, cisplatin or BGB combos (AID 1671449); conditions: LFS_MB_P medulloblastoma cells;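 also: cells exposed for 96 hours; 0% = vehicle DMSO and 100% = killing by high DMSO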
# [2] = HDN33 neuroblastoma growth inhibition, cell-based, chromothripsis tumors, cisplatin or BGB combos (AID 1671450); conditions: HDN33 neuroblastoma cells, stronger effect = higher value;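 also: cells exposed to compound for four days; 0% = vehicle DMSO and 100% = cell killing by high DMSO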
# [3] = ICB984 medulloblastoma cell growth inhibition, synergistic combos for chromothripsis tumors, cisplatin or BGB combos (AID 1671451; call rule not given here;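 also: cells exposed for 96 hours before readout; 0% = vehicle DMSO and 100% = killing by high DMSO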); conditions: ICB984 medulloblastoma cells, drug combinations, stronger effect = higher value
# [4] = LFS_MB_1R medulloblastoma cell growth inhibition, synergistic combos for chromothripsis tumors, cisplatin or BGB combos (AID 1671452); conditions: LFS_MB_1R medulloblastoma cells, stronger effect = higher value;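 also: cells exposed for 96 hours before readout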
# [5] = HTB85 osteosarcoma cell growth inhibition, synergistic combos for chromothripsis tumors, BGB or cisplatin IC20 combos (AID 1671453); conditions: HTB85 osteosarcoma cells, drug combinations, stronger effect = higher value;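 also: cells exposed for 96 hours before readout; 0% = vehicle DMSO and 100% = high DMSO killing control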
# [6] = CRL2098 osteosarcoma cell growth inhibition, synergistic combos for chromothripsis tumors, BGB or cisplatin IC20 combos (AID 1671454); conditions: CRL2098 osteosarcoma cells, drug combinations, stronger effect = higher value;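 also: cells exposed for 96 h before readout; 0% = vehicle DMSO and 100% = killing by high DMSO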
# [7] = HD-MB03 medulloblastoma cell growth inhibition, synergistic combos for chromothripsis tumors, BGB or cisplatin IC20 combos (AID 1671455; in the data active = inhibition above about 83%;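 also: 0% = vehicle DMSO and 100% = high DMSO as cytotoxic control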); conditions: HD-MB03 medulloblastoma cells, stronger effect = higher value
# [8] = UWB1.289 ovarian carcinoma cell growth inhibition, synergistic combos for chromothripsis tumors, BGB or cisplatin combos (AID 1671456); conditions: UWB1.289 ovarian carcinoma cells, stronger effect = higher value;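 also: cells exposed to compound for four days; 0% = vehicle DMSO and 100% = killing by high DMSO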
# [9] = LFS_MB_2R medulloblastoma cell growth inhibition, synergistic combos for chromothripsis tumors, cisplatin combos (AID 1671457); conditions: LFS_MB_2R medulloblastoma cells, stronger effect = higher value;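 also: cells exposed to compound for four days before readout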
# [10] = MDA-MB-436 breast carcinoma cell growth inhibition, synergistic combos for chromothripsis tumors, BGB or cisplatin combos (AID 1671458; call rule not given here;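 also: cells exposed for 96 hours; 0% = vehicle DMSO and 100% = killing by high DMSO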); conditions: MDA-MB-436 breast carcinoma growth inhibition, drug combinations, stronger effect = higher value
# [11] = UWB1.289_BRCA1 ovarian cancer growth, cell-based, BGB or cisplatin combinations (AID 1671459); conditions: UWB1.289 BRCA1 ovarian carcinoma, drug combinations, stronger effect = higher value
# [12] = human astrocyte viability loss, single and combined drugs, cytotoxicity control for chromothriptic childhood tumor combination screen, cell-based, BGB or cisplatin IC20 combos (AID 1671460); conditions: Human astrocytes, drug combinations, stronger effect = higher value;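 also: cells exposed to compounds for 96 hours before viability readout; 0% = vehicle and 100% = killing control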
# [13] = growth inhibition of BT084 medulloblastoma cells, cell-based, ICGC_MB145, cisplatin and BGB IC40 combos (AID 1671461); conditions: drug combinations, stronger effect = higher value;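 also: cells exposed to drugs for 96 hours; 0% = vehicle DMSO and 100% = high DMSO full killing control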
# [14] = growth inhibition of RCMB18 medulloblastoma cells, cell-based, cisplatin and BGB IC40 combos (AID 1671462); conditions: stronger effect = higher value;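 also: cells exposed to compound for four days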
# [15] = growth inhibition of CRL1545 osteosarcoma cells, cell-based, cisplatin and BGB IC20 combos (AID 1671464); conditions: stronger effect = higher value;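 also: cells exposed to compound for 96 hours before readout; 0% = vehicle DMSO and 100% = high DMSO killing control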
# [16] = measured here: combination with BGB IC40, at 0.05 µM
# [17] = measured here: with BGB IC20 combination, at 0.5 µM
# [18] = measured here: with cisplatin IC20 combination, at 0.5 µM
# [19] = measured here: combination with cisplatin, at 0.5 µM
# [20] = measured here: combination with cisplatin, at 5 µM
structure (smiles),measurement,setting,value
O=C(CCSc1nc2ccccc2c(=O)[nH]1)NC1CCC(c2nnc(-c3ccccc3)o2)CC1 (stereo not drawn),inhibition,"[1]; at 0.5 µM, stronger effect = higher value",-18.8% (inactive)
same,inhibition,"[1]; measured here: combination with BGB IC20, at 0.005 µM",-14.4%
same,inhibition,"[1]; measured here: combination with BGB IC40, at 0.005 µM",-25.3%
same,inhibition,[1]; [16],-55.5%
same,inhibition,"[1]; measured here: combination with cisplatin, at 0.5 µM, stronger effect = higher value",-16.2%
same,inhibition,"[1]; measured here: combination with cisplatin, at 5 µM, stronger effect = higher value",-49.7%
same,inhibition,"[2]; BGB combo, at 5 µM",11.8%
same,inhibition,[2]; at 0.5 µM,16.1% (inactive)
same,inhibition,"[2]; cisplatin combo, at 5 µM",29.6%
same,inhibition,[2]; [17],8.27%
same,inhibition,[2]; [18],21.3%
same,inhibition,"[2]; single agent, at 5 µM",32.4%
same,inhibition,"[3]; BGB IC20 combo, at 0.005 µM",-2.22%
same,inhibition,"[3]; BGB IC40 combo, at 0.005 µM",-49.4%
same,inhibition,"[3]; BGB IC40 combo, at 0.05 µM",-27.2%
same,inhibition,[3]; at 0.5 µM,-25.5% (inactive)
same,inhibition,"[3]; cisplatin combo, at 0.05 µM",-31.8%
same,inhibition,"[3]; cisplatin combo, at 0.5 µM",-22.3%
same,inhibition,"[3]; cisplatin combo, at 5 µM",-10.9%
same,inhibition,"[3]; measured here: 5 uM single agent, at 5 µM",-18.3%
same,inhibition,[4]; at 0.5 µM,-14.6% (inactive)
same,inhibition,[4]; [16],6.03%
same,inhibition,[4]; [19],-5.82%
same,inhibition,[4]; [20],-21.2%
same,inhibition,[5]; at 0.5 µM,2.93% (inactive)
same,inhibition,"[5]; measured here: with BGB IC20, at 0.5 µM",-9.32%
same,inhibition,"[5]; measured here: with BGB IC20, at 5 µM",-14.4%
same,inhibition,"[5]; measured here: with cisplatin IC20, at 0.5 µM",5.46%
same,inhibition,"[5]; measured here: with cisplatin IC20, at 5 µM",-13.6%
same,inhibition,"[5]; single agent, at 5 µM",0.754%
same,inhibition,[6]; at 0.5 µM,-30.9% (inactive)
same,inhibition,"[6]; measured here: combination with BGB at IC20, at 0.5 µM",-25.3%
same,inhibition,"[6]; measured here: combination with cisplatin at IC20, at 0.5 µM",-55.1%
same,inhibition,[7]; at 0.5 µM,5.94% (inactive)
same,inhibition,"[7]; measured here: combo with BGB at IC20, at 0.5 µM",-6.25%
same,inhibition,"[7]; measured here: combo with cisplatin at IC20, at 0.5 µM",23%
same,inhibition,[8]; at 0.5 µM,10.2% (inactive)
same,inhibition,"[8]; measured here: inhibition with BGB combination, at 0.05 µM",-3.32%
same,inhibition,"[8]; measured here: inhibition with cisplatin combination, at 0.05 µM",13%
same,inhibition,[9]; at 0.5 µM,-3.45% (inactive)
same,inhibition,[9]; [19],-13.5%
same,inhibition,[9]; [20],-4.17%
same,inhibition,[10]; at 0.5 µM,4.84% (inactive)
same,inhibition,"[10]; measured here: BGB combination, at 0.5 µM",-2.01%
same,inhibition,"[10]; measured here: BGB combination, at 5 µM",-13.2%
same,inhibition,"[10]; measured here: cisplatin combination, at 0.5 µM",5.45%
same,inhibition,"[10]; measured here: cisplatin combination, at 5 µM",-2.11%
same,inhibition,"[11]; BGB combination, concentration series, at 5 µM",9.22%
same,inhibition,[11]; at 0.5 µM,8.17% (inactive)
same,inhibition,"[11]; cisplatin combination, concentration series, at 5 µM",-16.8%
same,inhibition,[12]; at 0.5 µM,41.8% (inactive)
same,inhibition,"[12]; measured here: combo with BGB IC20, at 0.5 µM",31.3%
same,inhibition,"[12]; measured here: combo with cisplatin IC20, at 0.5 µM",43.3%
same,inhibition,[13]; at 0.5 µM,-6.61% (inactive)
same,inhibition,"[13]; cisplatin combination, at 0.5 µM",-27.5%
same,inhibition,"[13]; cisplatin combination, at 5 µM",2.51%
same,inhibition,"[13]; measured here: BGB IC40 combination 0.05 uM, at 0.05 µM",-56.9%
same,inhibition,"[13]; single agent, at 5 µM",-15.2%
same,inhibition,[14]; at 0.5 µM,-4.49% (inactive)
same,inhibition,"[14]; cisplatin combo, at 5 µM",16.1%
same,inhibition,"[14]; measured here: BGB IC40 combination, at 0.05 µM",-6.16%
same,inhibition,[14]; [19],22.5%
same,inhibition,"[14]; single agent, at 5 µM",-14.1%
same,inhibition,[15]; at 0.5 µM,-21.1% (inactive)
same,inhibition,[15]; [17],-27%
same,inhibition,[15]; [18],-20%
same,inhibition,"[15]; single agent, at 0.05 µM",24.5%
same,inhibition,"[15]; single agent, at 5 µM",-45%
